# According to PubChem BioAssay (NCI):
# About 83,000 compounds went through this panel and 20% of them were active in at least one assay; those are over-represented in the sample as a whole.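 48-hour exposure, single concentration, 96-well plates; percent growth endpoint where 0 means no net growth. Active: below 10.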 Active and inactive are the calls of the source.
# Test system: HL-60(TB) leukemia
# Experiment: NCI-60 one-dose screen, 48 h (100 = growth as untreated, 0 = no growth, -100 = all killed)
# Details: 10 µM unless noted
row,SMILES,growth
1,c1ccc(C(c2nc3ncncc3[nH]2)N2CSc3nc4ccccc4n3C2)cc1 (stereo not given),108% (inactive)
2,CC1=CC(=O)C2=C(C)CC(OC(=O)CCc3ccccc3)[C@@H]3[C@H](OC(=O)[C@@H]3C)[C@@H]12 (stereo not given in full),87.9% (inactive)
3,COc1ccc(-c2nc3ccc(-c4nnc(SCC(=O)Nc5ccc(C(=O)/C=C/c6ccccc6)cc5)o4)cc3[nH]2)cc1OC,100% (inactive)
4,CCc1cc(OC(=O)N2CCC(N3CCCCC3)CC2)ccc1Nc1cc(-c2ccc(-n3cccn3)cc2)[nH]n1,62.5% (inactive)
5,Clc1cccc(/C=N/Nc2nc(N/N=C/c3cccc(Cl)c3Cl)nc(N3CCCCC3)n2)c1Cl,106% (inactive)
6,C=CC(=O)N1CC=C(c2cc3c(N[C@H](C)c4ccccc4)ncnc3[nH]2)CC1,104% (inactive)
7,CC(C)N=C(N/C(N)=N/c1nc2ccccc2s1)NC(C)C,41.7% (inactive)
8,CCNC(=O)Oc1ccc(/C(=C(/C)c2ccc(Cl)cc2)c2ccc(OCCN(C)C)cc2)cc1,52.7% (inactive)
9,O=C(CN1CCOCC1)NNc1ncnc2ccccc12,53% (inactive)
10,CC(C)(C)c1cc(NC(=O)Nc2ccc(-c3cn4c5c(sc4n3)CCc3c[nH]cc3-5)cc2)no1,9.58% (active)
11,C(=C(\C1=NCCN1)n1cnc2ccccc21)/c1ccc2ccccc2c1,50.5% (inactive)
12,Cn1ccnc1C(=O)/C=C/c1ccc(NC(=O)c2ccc(F)cc2)cc1,11.8% (inactive)
13,O=C(O)c1ccc(-n2c(=O)n(-c3cccc(C(F)(F)F)c3)c(=O)c3cc(-c4ccc(F)cc4F)ccc32)cc1,-41.4% (active)
14,C=C(C)[C@@H]1CC[C@]2(C(=O)NCCCN(CCC#N)CCC#N)CC[C@]3(C)[C@H](CC[C@@H]4[C@@]5(C)CCC(=O)C(C)(C)[C@@H]5CC[C@]43C)[C@@H]12,96.3% (inactive)
15,O=C(CCCCCCN1CC(=O)N2[C@@H](c3ccccc3)c3[nH]c4ccccc4c3C[C@H]2C1=O)NO,28.5% (inactive)
16,C#CCn1cccc1CNc1ccc(OC)cc1,-63.1% (active)
17,CN1CCN(Cc2ccc(/C=N/Nc3ccnc4cc(Cl)ccc34)cc2)CC1,72.4% (inactive)
18,CNC(=O)c1c(NC(=O)c2ccccc2C(F)(F)F)sc2c1CCC(=O)C2,-10.5% (active)
19,O=S(=O)(Nc1ccc(-c2nc(-c3cccc(O)c3)c(-c3ccnc(Br)c3)[nH]2)cc1)c1ccccc1,-9.12% (active)
20,Cn1cc(-c2nc(N)nnc2-c2c[nH]c3ccc(Br)cc23)c2cc(F)ccc21,75.3% (inactive)

row,SMILES,growth
1,Cc1cc(F)cc(NS(=O)(=O)c2ccc(-c3cnc(C4CC4)o3)cc2)c1,1.67% (active)
2,COc1cc2nc(Cl)nc(Nc3cccc(C4=Nc5c(N)nc(N)nc5NC(c5ccccc5)C4)c3)c2cc1OC (stereo not given),66.4% (inactive)
3,Oc1ccc(CSc2nnc(-c3ccccc3)o2)c2cccnc12,7.7% (active)
4,Clc1ccc2[nH]cc(-c3nn4cc(-c5ccncc5)nc4s3)c2c1,89.8% (inactive)
5,CC1CCN(CC(=O)Nn2c(COc3ccccc3)nc3ccccc3c2=O)CC1,80.3% (inactive)
6,COc1cccc2cc(-c3cc4ccccc4[nH]3)/c(=N\NC(=O)c3ccc(Cl)cc3)oc12,-11.8% (active)
7,O=c1c2cc(-c3ccc(F)cc3F)ccc2n(O)c(=O)n1-c1cccc(C(F)(F)F)c1,-50.2% (active)
8,N/C(=N\C(N)=N\c1nc2ccccc2s1)c1ccc(C(F)(F)F)cc1,53.6% (inactive)
9,NC(=O)c1c(NC(=O)c2ccc(C3CCCCC3)cc2)sc2c1CCC(=O)C2,7.79% (active)
10,COc1cc2oc(-c3cccc(N)c3)cc(=O)c2c(OC)c1OC,96.8% (inactive)
11,O=C(CSc1nccc(=O)[nH]1)Nc1ccc(-c2nc3ccccc3[nH]2)cc1,115% (inactive)
12,COc1ccc2oc3c4[nH]c5ccccc5c4c4c(c3c2c1)C(=O)N(O)C4=O,102% (inactive)
13,CC/C(=C/c1cc(OC)ccc1O)c1ccc2cc(OC)ccc2[o+]1,6.9% (active)
14,CCOC(=O)c1ccccc1NC1=C(Cl)C(=O)c2nc(C)ccc2C1=O,70.9% (inactive)
15,CC(=O)c1nnn(-c2c(C(=O)n3nc(C)cc3C)sc(=S)n2-c2ccccc2)c1C,110% (inactive)
16,O=C1[C@@H]2Cc3c([nH]c4ccccc34)[C@H](c3ccc(Br)cc3)N2C(=O)CN1C1CCN(Cc2c(Cl)cccc2Cl)CC1,-79% (active)
17,O=c1nc(Nc2ccc([N+](=O)[O-])cc2O)sc2ccccc12,-13.3% (active)
18,CCOC(=O)c1c(NCC(=O)Nc2cccc(Cl)c2)sc2c1CCCC2,90.8% (inactive)
19,COc1ccc(-c2nc3cc(Cl)c(Cl)cc3n2CC(=O)N=Nc2c(O)[nH]c3ccccc23)cc1,92.5% (inactive)
20,CC1(C)NCCC[C@]2(C)[C@H]3C/C(=N\O)C4[C@@H]5C[C@@](C)(CO)CC[C@]5(C)CC[C@@]4(C)[C@]3(C)CC[C@@H]12 (stereo not given in full),68.9% (inactive)
